Reference: PubChem BioAssay
Values joined by “and” are separate entries in the source; they are usually repeats but may differ in a detail not shown here. Identical values can stand only once. Records with an inconclusive call do not appear. Active and inactive are the calls of the source. Unless noted, the rule behind the calls is not given here.

Experiments:
[1] = system: Aerobactin synthetase IucA (Klebsiella pneumoniae); test: IucA aerobactin synthetase inhibitors, biochemical, Tocris library, absorbance (AID 1345561); details: purified IucA enzyme assay, absorbance (OD) read-out; stronger effect = lower value;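 tested at 8 µM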;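 note: 100% = enzyme without compound and 0% = no enzyme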
[2] = Cy5 fluorescence interference with SSB-bound oligo, artefact control for HCV NS3 helicase inhibitor project, biochemical, NIH Clinical Collection, E. coli SSB (AID 743268)
[3] = system: Hepatitis C virus NS3 helicase; test: HCV NS3 helicase inhibitors, primary screen, biochemical, fluorescence polarization, NIH Clinical Collection (AID 743270); details: NS3 helicase binding to Cy5-dT15 DNA, stronger effect = higher value, concentration not given here
[4] = biological target: Single-stranded DNA-binding protein (Escherichia coli (strain K12)) (UniProt P0AGE0); test: E. coli SSB displacement from DNA, counter-screen for HCV NS3 helicase inhibitor project, biochemical, fluorescence polarization, NIH Clinical Collection (AID 743271; in the data active = inhibition above about 28%); details: stronger effect = higher value, concentration not given here
[5] = fluorescence interference in NS3h assay format, artefact control for HCV NS3 helicase inhibitor project, biochemical, NIH Clinical Collection (AID 743272); details: fluorescence interference counterscreen, stronger effect = lower value;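 note: HCV NS3 helicase with a Cy5 labelled single stranded DNA probe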
[6] = growth inhibition of DIPG glioma cells, dose response, cell-based, SU-DIPG-XVII, MIPE5.0, CellTiter-Glo, qHTS (AID 1347060; cut-off not given, nearly all actives have AC50 up to about 26 µM); details: SU-DIPG-XVII viability, CellTiter-Glo ATP luminescence
[7] = growth inhibition of DIPG glioma cells, dose response, cell-based, SU-DIPG-XIII, MIPE4.0, CellTiter-Glo, qHTS (AID 1347061; cut-off not given, nearly all actives have AC50 up to about 37 µM;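 note: cells exposed to compound for 48 hours before readout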); details: SU-DIPG-XIII viability, CellTiter-Glo ATP luminescence
[8] = growth inhibition of DIPG glioma cells, dose response, cell-based, JHH-DIPG-1, MIPE4.0, CellTiter-Glo, qHTS (AID 1347062; cut-off not given, nearly all actives have AC50 up to about 27 µM); details: JHH-DIPG-1 viability, CellTiter-Glo ATP luminescence
[9] = viability loss in pontine glioma line – cell-based, SU-DIPG-XXV, MIPE5.0, CellTiter-Glo, qHTS, dose response (AID 1347065; cut-off not given, nearly all actives have AC50 up to about 26 µM;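 note: cells exposed to compound for 48 hours before ATP readout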); details: CellTiter-Glo ATP luminescence
[10] = SU-DIPG-VI glioma cell viability, MIPE4.0 library, CellTiter-Glo luminescence, qHTS (AID 1347066; cut-off not given, nearly all actives have AC50 up to about 30 µM;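 note: cells exposed to compound for 48 hours before readout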); details: CellTiter-Glo ATP luminescence
[11] = JHH-DIPG-1 glioma cell viability, MIPE5.0 library, CellTiter-Glo luminescence, qHTS (AID 1347067; cut-off not given, nearly all actives have AC50 up to about 26 µM;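 note: cells exposed to compound for 48 hours before readout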); details: JHH-DIPG-1 glioma viability, CellTiter-Glo ATP luminescence
F380Y/beta4 = test: modulators of BK channel variants, profiling panel, selectivity assay, cell-based, U2OS BacMam, thallium flux, beta subunits (AID 1259406;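 active = thallium flux through the channel raised or lowered by more than 3 SD from vehicle-only wells, actives on both sides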;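 note: initial slope of Thallos dye fluorescence rise after thallium is added; log ratio against the mean of 0.3% DMSO vehicle wells on the same plate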); details: at 30 µM
[12] = biological target: Calcium-activated potassium channel subunit alpha-1 (Homo sapiens) + Leucine-rich repeat-containing protein 26 (Homo sapiens) (UniProt Q12791+Q2I0M4); test: as above; details: F380Y/Slo1WT/gamma1, at 30 µM
Calcium-activated potassium channel subunit alpha-1 (Homo sapiens) + Leucine-rich repeat-containing protein 26 (Homo sapiens), sequence (Q2I0M4 whole entry, looked up, one chain of several): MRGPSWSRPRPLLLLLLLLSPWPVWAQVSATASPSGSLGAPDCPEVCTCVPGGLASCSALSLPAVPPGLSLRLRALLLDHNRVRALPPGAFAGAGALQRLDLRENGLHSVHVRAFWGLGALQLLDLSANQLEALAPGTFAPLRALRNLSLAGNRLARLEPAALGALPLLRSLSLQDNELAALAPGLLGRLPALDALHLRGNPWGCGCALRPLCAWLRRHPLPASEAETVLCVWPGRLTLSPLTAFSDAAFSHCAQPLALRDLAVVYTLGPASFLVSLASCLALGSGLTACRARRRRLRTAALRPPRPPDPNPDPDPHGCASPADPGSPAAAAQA

R275C/beta4 = test: as above; details: at 30 µM
[13] = growth inhibition of DIPG glioma cells, dose response, cell-based, SU-DIPG-IV, MIPE4.0, CellTiter-Glo, qHTS (AID 1347063; cut-off not given, nearly all actives have AC50 up to about 30 µM;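 note: compound exposure lasted 48 hours before the viability readout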); details: SU-DIPG-IV viability, CellTiter-Glo ATP luminescence
[14] = SU-DIPG-XXV glioma cell viability, MIPE5.0 library, qHTS (AID 1347068; cut-off not given, nearly all actives have IC50 up to about 30 µM)

CC[C@@H](CO)NC(=O)[C@@H]1C=C2c3cccc4c3c(cn4C)C[C@H]2N(C)C1
inactive: remaining activity [1] 121%

C=C1C[C@@H]2[C@H](CC[C@]3(C)C(=O)CC[C@@H]23)[C@@]2(C)C=CC(=O)C=C12
inactive: fluorescence ratio [2] 1.07 | inhibition [3] 2.77% | inhibition [4] 2.98% | fluorescence ratio [5] 1.05 | outcome [6] | outcome [7] | outcome [8] | outcome [9] | outcome [10] | outcome [11] | log fold change Tl+ flux (F380Y/beta4) 0.013 | log fold change Tl+ flux [12] 0.0186 | log fold change Tl+ flux (R275C/beta4) 0.0226

Nc1ccncc1
inactive: remaining activity [1] 127%

NC(=O)OCCCc1ccccc1
inactive: fluorescence ratio [2] 1.07 | inhibition [3] 0.4% | inhibition [4] -1.64% | fluorescence ratio [5] 1.03 | log fold change Tl+ flux (F380Y/beta4) 0.0583 | log fold change Tl+ flux [12] -0.0246 | log fold change Tl+ flux (R275C/beta4) -0.0265

NP(N)(=O)NC(=O)c1ccc(F)cc1
inactive: remaining activity [1] 91.8%

Oc1cc(Cl)ccc1Oc1ccc(Cl)cc1Cl
active: log fold change Tl+ flux (F380Y/beta4) -0.429
inactive: fluorescence ratio [2] 1.01 | inhibition [3] 2.27% | inhibition [4] -0.48% | fluorescence ratio [5] 0.91 | log fold change Tl+ flux [12] -0.0387 | log fold change Tl+ flux (R275C/beta4) 0.0409

C[N+]1(CCC(C(N)=O)(c2ccccc2)c2ccccc2)CCCCC1
inactive: fluorescence ratio [2] 1.01 | inhibition [3] -1.98% | inhibition [4] -0.1% | fluorescence ratio [5] 0.95 | log fold change Tl+ flux (F380Y/beta4) -0.00383 | log fold change Tl+ flux [12] 0.0152 | log fold change Tl+ flux (R275C/beta4) -0.0252

CN1C(=O)COc2c(C(=O)NC3CN4CCC3CC4)cc(Cl)cc21 (stereo not drawn)
inactive: fluorescence ratio [2] 1.03 | inhibition [3] 2.77% | inhibition [4] 3.75% | fluorescence ratio [5] 1.02 | outcome [6] | outcome [7] | outcome [8] | outcome [13] | outcome [9] | outcome [14] | log fold change Tl+ flux (F380Y/beta4) 0.0243 | log fold change Tl+ flux [12] 0.0336 | log fold change Tl+ flux (R275C/beta4) -0.016

O=C(O)C(Cl)Cl
inactive: fluorescence ratio [2] 0.97 | inhibition [3] -0.4% | inhibition [4] 0.67% | fluorescence ratio [5] 0.96 | remaining activity [1] 99.4% | log fold change Tl+ flux (F380Y/beta4) -0.0155 | log fold change Tl+ flux [12] -0.0139 | log fold change Tl+ flux (R275C/beta4) -0.0167

CCN(CC)CCOC(=O)C(O)(c1ccccc1)c1ccccc1
inactive: fluorescence ratio [2] 0.99 | inhibition [3] -1.19% | inhibition [4] -0.87% | fluorescence ratio [5] 0.98 | log fold change Tl+ flux (F380Y/beta4) 0.0464 | log fold change Tl+ flux [12] -0.0223 | log fold change Tl+ flux (R275C/beta4) 0.00187

CCOC(=O)c1cncn1C(C)c1ccccc1 (stereo not drawn)
inactive: log fold change Tl+ flux (F380Y/beta4) 0.0301 | log fold change Tl+ flux [12] -0.00742 | log fold change Tl+ flux (R275C/beta4) -0.000383

COc1cc(N)c(Cl)cc1C(=O)NC1CN2CCC1CC2 (stereo not drawn)
inactive: fluorescence ratio [2] 0.94 | inhibition [3] -2.77% | inhibition [4] 9.91% | fluorescence ratio [5] 0.87 | remaining activity [1] 124%

c1ccc2c(c1)Nc1ccccc1S2
inactive: fluorescence ratio [2] 0.96 | inhibition [3] 1.53% | inhibition [4] 5.12% | fluorescence ratio [5] 0.95 | log fold change Tl+ flux (F380Y/beta4) -0.0296 | log fold change Tl+ flux [12] -0.0274 | log fold change Tl+ flux (R275C/beta4) -0.0162

COc1ccc(C(=O)N2CCCC2=O)cc1
inactive: remaining activity [1] 97.7% | outcome [6] | outcome [7] | outcome [8] | outcome [13] | outcome [9] | outcome [10] | outcome [11] | outcome [14]

COc1cccc([C@@]2(O)CCCC[C@@H]2CN(C)C)c1
inactive: log fold change Tl+ flux (F380Y/beta4) -0.0244 | log fold change Tl+ flux [12] -0.0312 | log fold change Tl+ flux (R275C/beta4) -0.00931

C#CCN(C)[C@H](C)Cc1ccccc1
inactive: fluorescence ratio [2] 0.95 and 0.99 | inhibition [3] -5.15% and -7.73% | inhibition [4] 2.21% and -4.29% | fluorescence ratio [5] 0.9 and 0.99 | outcome [6] | outcome [7] | outcome [8] | outcome [13] | outcome [9] | outcome [11] | outcome [14] | log fold change Tl+ flux (F380Y/beta4) 0.0201 | log fold change Tl+ flux [12] 0.000386 | log fold change Tl+ flux (R275C/beta4) -0.0396

C#C[C@]1(O)C=C[C@H]2[C@@H]3CCC4=CC(=O)CC[C@@H]4[C@H]3CC[C@@]21CC
inactive: outcome [6] | outcome [7] | outcome [8] | outcome [13] | outcome [9] | outcome [10] | outcome [11]
